An excerpt weighted towards active compounds, which were near 2.4% of everything screened.
TDP1 block: inhibitors of human tyrosyl-DNA phosphodiesterase TDP1; recombinant TDP1, AlphaScreen DNA substrate cleavage; AID 485290; Q9NUW8; Potency, µM (doses to about 130 µM), for inactives: at the highest dose activity change, negative = inhibition, actives largely listed as inhibitors; actives 0.28% (n = 350,000); further: on the % scale 0 is the no-effect control and ±100 the full control effect; nearly all actives have a fitted effect of over 40% in size
Target sequence (Q9NUW8 whole entry, looked up): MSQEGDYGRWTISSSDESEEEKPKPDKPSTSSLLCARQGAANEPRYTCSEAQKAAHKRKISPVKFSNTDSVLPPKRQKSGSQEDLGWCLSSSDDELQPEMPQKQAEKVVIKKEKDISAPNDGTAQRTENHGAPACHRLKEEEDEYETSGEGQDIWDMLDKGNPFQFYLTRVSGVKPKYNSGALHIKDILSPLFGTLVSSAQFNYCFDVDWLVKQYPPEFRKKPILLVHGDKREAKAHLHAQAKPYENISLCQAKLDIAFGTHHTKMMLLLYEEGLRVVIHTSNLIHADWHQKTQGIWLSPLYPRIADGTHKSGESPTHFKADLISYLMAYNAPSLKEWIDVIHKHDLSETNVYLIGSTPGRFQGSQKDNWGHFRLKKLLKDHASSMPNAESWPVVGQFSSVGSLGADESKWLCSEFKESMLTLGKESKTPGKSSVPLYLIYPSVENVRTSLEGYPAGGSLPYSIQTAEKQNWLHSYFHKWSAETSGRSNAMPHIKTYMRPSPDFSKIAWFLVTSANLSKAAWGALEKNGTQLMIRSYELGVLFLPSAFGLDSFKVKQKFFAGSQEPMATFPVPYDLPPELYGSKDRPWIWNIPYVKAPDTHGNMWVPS
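Recombinant E. coli-expressed Tdp1 (1 nM) preincubated with compound 15 min at RT, then 5'-biotin/3'-phosphotyrosine-FITC DNA substrate (15 nM) added for 5 min. AlphaScreen beads (10 ug/ml) added, 10 min RT; tyrosine-FITC cleavage read as signal loss.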
Pol beta inh: inhibitors of human DNA polymerase beta; Pol beta primer extension/strand displacement, fluorescence kinetic; actives 1.3% (n = 340,000); Potency, µM (doses to about 114 µM), without a hit: at the top dose activity change, negative = inhibition, usual class: inhibitors; P06746; further: on the % scale 0 is the no-effect control and ±100 the full control effect
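Preincubation: enzyme (10 nM) with compound, 15 min, RT. Reaction: substrate added to 50 nM final. Reads: 0 and 10 min. Analysis: normalized, Hill fit.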
FEN1 inh: human FEN1 inhibition. P39748. Potency, µM (highest dose often 114 µM), without a hit: at the top dose activity change, negative = inhibition, usual class: inhibitors. Recombinant FEN1 flap cleavage, fluorescence, 15 min. actives 0.35% (n = 390,000); further: on the % scale 0 is the no-effect control and ±100 the full control effect; nearly all actives have a fitted effect of over 65% in size
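Compounds are tested as a concentration series against 10 nM FEN1; after a 15 min room-temperature preincubation, 50 nM substrate starts cleavage, with plate reads at 0 and 15 min. Normalized responses are fitted by a Hill equation.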
Pol iota inh: inhibitors of human DNA polymerase iota. Potency, µM (series often up to 115 µM), for inactives: top-dose activity, negative = inhibition, most hits filed as inhibitors. Q9UNA4. Pol iota fluorescent replication assay, 10 min. actives 1% (n = 390,000)
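Pol iota at 10 nM preincubated 15 min with compounds at room temperature; reaction started with fluorescent substrate, 50 nM final. Fluorescence read kinetically at 0 and 10 min; buffer-only wells as negative control.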
POLK inh: blocks human DNA polymerase kappa activity | AID 588579 | Potency, µM (series often up to 107 µM), inactives show at the highest dose activity, negative = inhibition, actives largely listed as inhibitors | actives 0.53% (n = 400,000) | purified Pol kappa, fluorescent DNA synthesis assay, 10 min; further: on the % scale 0 is the no-effect control and ±100 the full control effect
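Pol kappa 10 nM + cpd, 15 min RT; start w/ substrate 50 nM final; fluorescence kinetic read, 0 and 10 min. Neg ctrl: buffer, no enzyme.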
Pol eta inh: inhibitors of human DNA polymerase eta; actives 1.2% (n = 390,000); Q9Y253; recombinant Pol eta, fluorescent DNA replication assay; Potency, µM (series often up to 114 µM), for inactives: top-dose activity change, negative = inhibition, hits mostly inhibitors; AID 588591; further: on the % scale 0 is the no-effect control and ±100 the full control effect
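Pol eta at 10 nM preincubated with compounds 15 min at room temperature; reaction started with fluorescent substrate (50 nM final) and read kinetically at 0 and 10 min.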
Numbers without * were called inactive; ? = inconclusive; . = not tested or not shown; [ ] = another dose, or the depositor's remark. The call rests on the fitted dose curve; in most records, active means well fitted curve in the direction sought with a large enough effect; inconclusive means small, poorly fitted or top-dose-only effect, or another doubt; inactive means no such curve, though single readings can be large; an effect the other way counts as inactive or inconclusive. Potency means the concentration at half of the fitted maximal effect.

SMILES	TDP1 block	Pol beta inh	FEN1 inh	Pol iota inh	POLK inh	Pol eta inh
CCc1ccc(S(=O)(=O)c2cnc(SCC(=O)Nc3ccc(OC)cc3OC)[nH]c2=O)cc1	9%	-17%	5%	-25%	-13%	-6%
CCc1ccc(N2CSC3=C(C#N)C(c4cccs4)CC(=O)N3C2)cc1 (configuration not stated)	0%	?	1%	11µM*	79µM*	?
O=[N+]([O-])c1cc2no[n+]([O-])c2cc1N1CCCCC1	.	.	50µM*	?	?	16µM*
COc1cccc2cc(C(=O)Oc3ccccc3)c(=O)oc12	3%	89µM*	-5%	0%	-13%	?
Cc1nc(N)sc1-c1csc(Nc2ncccn2)n1	89µM*	?	?	?	-27%	?
CCCCCC(=O)Nc1cccc(C2=NOC3(C2)C[C@H](C(N)=O)N(C(=O)CC#N)C3)c1 (some centres not stated)	-4%	40µM*	.	.	.	.
COc1ccc(O)c(/C=N/NC(=O)c2ccc(CSc3nc(C)cc(C)n3)cc2)c1	?	25µM*	-11%	?	?	?
Cc1ccccc1-c1ccc2ncnc(NCc3cccs3)c2c1	.	.	.	.	22µM*	.
O=C(Nc1nnc(S(=O)(=O)N2CCc3ccccc32)s1)c1ccccc1Cl	6%	-9%	5%	27%	1%	-16%
O=C(Nc1nc(-c2ccccn2)cs1)c1ccco1	10%	?	-5%	0%	-21%	?
O=C(COc1ccc(Cl)cc1Cl)Nc1ccc(C(=O)Nc2ccccc2C(=O)O)cc1	50µM*	32µM*	-18%	?	-33%	8%
CCCCCC[N+](C)(C)CCSSCC[N+](C)(C)CCCCCC	.	-2%	-18%	-3%	18%	3%
CCOC(=O)c1ccc(N2C(=O)c3n[nH]c(-c4cccs4)c3C2c2cccc(OC)c2)cc1 (configuration not stated)	5%	0%	-1%	-15%	-3%	-24%
CN(C)C(=O)c1ccc(-c2cc[nH]c(=O)c2N)cc1	2%	.	.	.	.	.
COc1ccc(CNC(=O)c2cnn(-c3ccc(C)cc3)c2-n2cccc2)cc1OC	4%	10%	-15%	-9%	-17%[60.1 µM]	-15%
N=C1/C(=C/c2cccn2Cc2ccc(Cl)cc2)C(=O)N=C2SC=CN12	5%	?	-6%	181%	-21%	0%
O=[N+]([O-])c1ccc(C=C2c3ccccc3-c3ccccc32)cc1	.	.	21%	-1%	13%	.
COC(=O)c1c(NC(=O)CCCOc2ccc(C)cc2)sc2c1C(C(=O)OC)CC2 (configuration not stated)	1%[12.3 µM]	-25%	79µM*	?	?	-8%
O=C(O)c1cccc(-c2ccc(/C=N/n3cnnc3)o2)c1	.	?	14%	-3%	-21%	?
Cc1ccc(-c2nn3c(C)nnc3c3ccccc23)cc1S(=O)(=O)NCC(C)O (configuration not stated)	7%	?	10%	3%	-7%[60.1 µM]	-25%
O=C(NC1CCCCC1)c1c[nH]c2ccc(S(=O)(=O)Nc3ccccc3F)cc2c1=O	.	25µM*	-3%	?	-14%	?
Cc1ccc2nc(/C(C#N)=C\c3ccc(N4CCOCC4)o3)[nH]c2c1	2%	35µM*	?	?	-20%	?
Cc1nnc(SCC(=O)Nc2nc(-c3ccccc3)cs2)n1N	1%	29%	-5%	-7%[58.9 µM]	-8%	-13%
CC(=O)Nc1ccc(/C=C/c2ccnc3ccccc23)cc1	.	.	-20%	20%	1%	.
COC(=O)c1ccc(NC(=O)c2nc(S(=O)(=O)Cc3ccccc3F)ncc2Cl)cc1	.	.	-8%	?	3%	.
SMILES	TDP1 block	Pol beta inh	FEN1 inh	Pol iota inh	POLK inh	Pol eta inh
COc1cc2nc(N(C)C)nc(N)c2cc1OC	-5%	45µM*	?	?	-8%	5%
CCOc1ccc(S(=O)(=O)N(C)c2ccc(OCC(=O)Nc3nccs3)cc2)cc1	0%	-2%	-24%	-18%	-12%	-4%
CC1CCN(C(=O)c2ccc(S(=O)(=O)NCc3ccco3)cc2)CC1	89µM*	15%	3%	79%	-2%	-22%
Cn1c(SCC(=O)Nc2ccc3nc(SCC(=O)NC4CC4)sc3c2)nnc1-c1ccccc1	-4%	-1%	2%	?	-6%	-7%
c1ncc2snnc2n1	.	.	-1%	?	-10%	.
Cc1nc(SCC(=O)NCc2ccco2)c2c3c(sc2n1)CCCC3	1%	6%	-3%	3%	-22%	?
Cc1cc(C(=O)COC(=O)Cc2ccc(Cl)cc2)c(C)n1C	5%	.	-4%	35µM*	?	?
COc1cc2c(NC3CCN(C)CC3)nc(N3CCCCC3)nc2cc1OCCCN(C)C	.	.	25µM*	40µM*	?	.
COc1cc(OC)c(NC(=O)c2cn(C)c(=O)c3cc(OC)c(OC)cc23)cc1Cl	0%	9%	-7%	30%	-20%	56µM*
Cn1c(=O)c2c(nc(SCC(=O)NCc3ccc4c(c3)OCO4)n2Cc2ccc(Cl)cc2)n(C)c1=O	5%	-17%	-11%	?	-44%	89µM*
CC(=O)N(O)c1ccc(/C=C2\C=Cc3ccccc32)cc1	.	.	-19%	12%	-5%	.
CCOC(=O)c1c(NC(=O)c2nc(SCC)ncc2Cl)sc2c1CCCC2	-7%	27%	2%	3%	20%	-8%
COc1ccccc1NC(=O)c1cc2ccc3cccnc3c2[nH]1	7%	-24%	0%	3%	-7%[60.1 µM]	-19%
COC(=O)c1ccccc1NC(=O)CSc1nc2sc3c(c2c(=O)[nH]1)CCCC3	-8%	?	?	?	-19%	-4%
CCn1c(C)nc2cc(C(=O)N/N=C/c3ccc(O)c(O)c3O)ccc21	-3%	1.6µM*	?	?	10µM*	5µM*
Nc1nc(SCC(=O)Nc2ccc(OC(F)(F)F)cc2)[nH]c(=O)c1NC(=O)c1ccc(Br)o1	-6%	40µM*	0%	-11%	-33%	?
COc1ccc(CCNC(=O)c2nnn(CC(=O)Nc3ccccc3C)c2N)cc1OC	-2%	20µM*	-21%	?	-11%	?
CCCc1nc2sc3ccccc3c(=O)c2c(=O)n1Cc1ccco1	.	50µM*	-4%	?	?	?

Screening data (PubChem BioAssay)
